Shown are actives, neighbours in structure and some others; about 13% of the full set was active somewhere.
HCV inhibitor: HCV inhibition | Potency, µM (doses to about 41.8 µM), without a hit: top-dose activity change, negative = inhibition, most hits filed as inhibitors | Huh7.5.1 HCVcc-Cre infection, luciferase reporter, 44 h | hit rate 3.4% among 340,000; further: potency means the concentration at half of the fitted maximal effect
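1,000 cells/well; 4 h culture; + compound; + HCVcc-Cre (~0.5 moi); 44 h; luciferase substrate, RT 15 min; read 15 sec.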
Pf growth 96h: P. falciparum growth inhibition at 96 hour, primary screen for plastid delayed-death inhibitors; AID 504834; hit rate 6.9% among 320,000; P. falciparum luciferase reporter growth, 96 h; Potency, µM (series often up to 28.7 µM), for the others: at the highest dose activity change, negative = inhibition, hits mostly inhibitors; further: potency means the concentration at half of the fitted maximal effect
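P. falciparum expressing integrated firefly luciferase grown in erythrocytes (2% hematocrit, 0.05% parasitemia final) with compounds for 96 hours at 37 C, 5% CO2. Growth inhibition read as loss of luminescence after adding luciferase detection reagent.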
Pf growth 48h: P. falciparum growth inhibition at 48 hours (one generation); P. falciparum luciferase growth in erythrocytes, 48 h; Potency, µM (titrated, usually from 28.7 µM), inactives show top-dose activity change, negative = inhibition, most hits filed as inhibitors; hit rate 5.9% among 310,000; AID 504832; further: potency means the concentration at half of the fitted maximal effect
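Growth was read as firefly luciferase luminescence after a 48 h, 37 C, 5% CO2 exposure of compounds to reporter-bearing P. falciparum cultures (0.1% parasitemia, 2% hematocrit final) in Albumax-supplemented RPMI 1640.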
HCMV antiviral: inhibitors of human cytomegalovirus | hit rate 4.5% among 410,000 | activity change, negative = inhibition, % at 57.5 µM | HFF cells, HCMV-luciferase reporter, 72 h; stronger effect = lower value | AID 1259415; in the data active means activity change below about -60%; inconclusive means no clear call, values can overlap the other calls; inactive means above about -39%
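Cell-based, HFFs, 1000 cells/well, 16 h 37C; cpds in DMSO + HCMV-luc, MOI 1 PFU/cell; 72 h 37C; OneGlo luminescence after 5 min RT; norm. to buffer vs Salinomycin 10uM.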
Numbers without * were called inactive; ? = inconclusive; . = no result given; [ ] = another dose, or the depositor's remark. Unless noted, the call rests on the fitted dose curve; in most records, active means well fitted inhibition curve with a large enough effect; inconclusive means small, poorly fitted or top-dose-only effect, or another doubt; inactive means no such curve, though single readings can be large or run the other way. On the % scale 0 is the no-effect control and ±100 the full control effect.

SMILES	HCV inhibitor	Pf growth 96h	Pf growth 48h	HCMV antiviral
CCc1ccccc1Nc1cc(C(=O)NCCc2ccccc2)c2ccccc2n1	.	.	.	7.4
COc1ccc(CNC(=O)CCS(=O)(=O)c2cc3c4c(c2)CCN4C(=O)CC3)cc1OC	.	.	.	16.1
CCOC(=O)C1=CN(Cc2cccc(F)c2)S(=O)(=O)N(CC)C1c1ccc2ccccc2c1 (stereo unspecified)	-26.9%	.	.	-0.8
CN(C)CCNc1ccc2nnn3c4ccc(O)cc4c(=O)c1c23	10µM*	.	.	-87.6*
CCOc1cc(C2CC(=O)NC3=C2C(=O)C(C(=O)OC)C(C)C3)cc(Br)c1O (stereo unspecified)	-17.4%	23.3%	1.47µM*	20.2
CC(C)c1ccc(NC(=O)c2ccc(=O)n(Cc3ccccc3)c2)cc1	.	.	.	-13.8
CCC(=Nc1ccc(OC)cc1OC)c1c(O)n(C)c(=O)n(C)c1=O	?	-7.8%[5.75 µM]	?	-25.4
Cc1nc2sccn2c(=O)c1S(=O)(=O)NCc1ccc(F)cc1	.	.	.	4.7
O=C(Nc1cccc(OC(F)(F)F)c1)c1cnc(N2CCN(Cc3cccc(C(F)(F)F)c3)C2=O)o1	.	.	.	-9.6
Cn1nc(C(=O)Nc2cccnc2)c2ccccc2c1=O	-2.3%	.	29.4%	56.6
COc1ccc(/C=N/NC(=O)c2cc(-c3ccccc3)nc3ccccc23)cc1O	-12.5%	?	-5.4%	-14.9
C[N+](C)(C)CC/C=C1/c2ccccc2CSc2ccccc21	-16.4%	4.15µM*	9.28µM*	10.9
CN(C)c1ccc(CC2C(=O)Nc3ccccc32)cc1 (stereo unspecified)	5.1%	?	?	-63.3*
CCc1ccc2c(c1)/C(=C/C(=O)c1cccs1)C(=O)N2	22.4µM*	47.3%	8.5%	-99.1*
O=C(NCc1ccc(Cl)cc1)O[C@H]1CC[C@@]23CCCN2C(=O)CCC[C@H]3[C@H]1Cc1ccccc1	.	.	.	11.9
C=CCn1c(SCC(=O)Nc2cc(C)on2)nc2sc(C)c(C)c2c1=O	-8.5%	-19.2%	.	-13.0
CCc1ccccc1NC(=O)C(C)n1c(=O)cc(C)c2c(C)nn(-c3ccccc3)c21 (stereo unspecified)	.	.	.	21.6
Cc1occc1C(=O)Nc1cc(S(=O)(=O)N2CCOCC2)ccc1OC(C)C	-25.2%	?	?	-3.2
O=C(Nc1cccc(S(=O)(=O)N2CCOCC2)c1)C1CCCN(C(=O)c2ccc(Cl)cc2)C1 (stereo unspecified)	?	10.4µM*	?	?
C/C(=N\NC(=S)NC1CCCCC1)c1ccccc1	1.0%	?	4.15µM*	?
COc1ccc(CNC(=O)C2CCN(S(=O)(=O)c3cccc(-c4noc(C)n4)c3)CC2)cc1	.	.	.	7.9
COc1ccc(N2C(=O)c3ccccc3S2(=O)=O)cc1	-1.2%	46.1%	2.94µM*	?
Cn1c(C(=O)NCc2ccccc2Cl)cc2sc(Cl)cc21	.	.	.	-62.3*
CCC(=O)c1ccc(N2CCN(C(=O)c3ccccc3F)CC2)c(F)c1	?	-0.4%	28.5%	19.5
CCOc1cc(Br)cc(/C=C2\SC(=Nc3ccccc3)NC2=O)c1O	?	?	?	-84.1*
SMILES	HCV inhibitor	Pf growth 96h	Pf growth 48h	HCMV antiviral
COc1ccc(/C=C\c2nc(=O)c3ccccc3o2)cc1	18.1%	-27.5%	?	13.9
COc1ccc(N(C(=O)c2ccc(OC)c(OC)c2)S(=O)(=O)c2ccc(Cl)cc2)cc1	.	.	.	-7.4
Cc1cccn2c(=O)c3cc(C#N)c(=NC(=O)c4cccs4)n(CCCOC(C)C)c3nc12	?	1.85µM*	1.65µM*	?
Cc1ccc(-c2nc(CS(=O)(=O)CC(=O)NCCCN(Cc3ccccc3)C(C)C)c(C)o2)cc1	10µM*	5.9%	?	62.3
Cc1cc(NC(=O)c2ccc3sc([C@@H]4O[C@H](CO)[C@H](O)[C@H](O)[C@H]4O)nc3c2)n(C)n1	.	.	.	0.8
CCn1nc(C(=O)NC2=NCCS2)c2ccccc2c1=O	?	?	.	64.9
CCc1c(C)nc2ccc(Br)cc2c1SCCC#N	?	-20.3%	-25.5%	-83.5*
CCOc1ccc(NC(=O)CN(C)C(=O)C2CCCO2)cc1OCC (stereo unspecified)	-5.8%	33.6%	-5.8%	-4.8
CCCCCCCNC(=O)C1(CC2CC(c3ccc(Cl)cc3)=NO2)CCN(C(=O)c2ccccc2)CC1 (stereo unspecified)	16.0%	9.28µM*	?	18.2
COc1ccc(-c2ccc(SCc3cccnc3)nn2)cc1OC	?	?	2.2%	-62.6*
COc1ccc(/C=C/c2nc(S(=O)(=O)c3ccccc3)c(N(C)C)o2)cc1	22.4µM*	?	?	-9.5
CCOC(=O)N1CCN(Cc2nc3cc(NC(C)=O)ccc3n2C(C)C)CC1	.	.	.	69.0
COc1ccc(N2CCN(c3oc(/C=C/c4cc(OC)c(OC)c(OC)c4)nc3C#N)CC2)cc1	.	.	.	-35.3
Cc1sc2ncnc(N3CCC(C(=O)Nc4ccc(Cl)cc4Cl)CC3)c2c1C	?	?	10.4µM*	-20.5
CCCCCCSc1ccc(-c2nc3ccc(C)cn3c2NCCCC)cc1OC	.	.	.	26.2
N#CC(C#N)=NNc1ccc(-n2ccc(C(F)(F)F)n2)cc1	3.98µM*	?	?	-96.6*
CCOc1cc(CNCCCN2CCOCC2)ccc1OCC(=O)Nc1cccc2ccccc12	14.1µM*	2.62µM*	2.94µM*	?
C=C(C)CNC(=S)N=Nc1c(O)[nH]c2ccc([N+](=O)[O-])cc12	25.1µM*	?	33.0%	-15.3
CC(C)CCn1nc(C(=O)Nc2nc3c(s2)CCCC3)c2ccccc2c1=O	?	?	10.4µM*	-18.3
CC(=O)C1=C(C)Nc2ncnn2C1c1ccccc1Cl (stereo unspecified)	-3.5%	0.522µM*	11.9%	4.8
CCOC(=O)c1c(S(=O)(=O)N2CCC(C(=O)Nc3ccccc3OC)CC2)c(C)n(CC)c1C	.	.	.	24.1
COc1cccc(-c2oc3c(c2-c2ccc(Br)nc2)C(O)CCC3)c1 (stereo unspecified)	.	.	.	-5.5
Cc1ccc(-c2csc(NC(=O)c3ccc(-c4ccccc4)cc3)n2)o1	8.91µM*	?	?	.
COc1ccc(C(=O)NNC(=O)c2ccccc2[N+](=O)[O-])cc1	9.0%	13.1µM*	121.9%	39.4
COc1ccc(NC(=O)C2CCCN(C(=O)c3ccc(Cl)cc3)C2)cc1Cl (stereo unspecified)	?	?	?	-72.8*
Cc1cccc(NC(=O)COC(=O)c2cccc3c2C(=O)c2ccccc2C3=O)c1C	?	10.4µM*	-25.3%	-3.9

Bioassay records (PubChem BioAssay)
